Source: PubChem BioAssay (Broad Institute)
An excerpt weighted towards active compounds, which were near 3.1% of everything screened.
RAD54 inh = inhibitors of human RAD54 branch migration, primary screen, biochemical, fluorescence, single point | RAD54 Holliday junction branch migration, FAM/BHQ fluorescence | inhibition, % at 10.4 µM | 360,000 compounds, 0.14% hits | AID 602329, 2012;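 active = mean normalized replicate activity at least 40 and at least half of replicates scoring 40 or more; inconclusive = only one of the two criteria met; inactive = mean below 40 and under half of replicates reaching 40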;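 also: 0% = median of neutral control wells and 100% = median of positive control wells; inhibitors cause a drop in the FAM fluorescence signal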
GSIS activator = GLuc luminescence reporter in INS-1E cells, primary screen for activators of glucose-dependent secretion of insulin | activation, % at 16.6 µM | INS-1E GLuc reporter insulin secretion, 2-3 h | 370,000 compounds, 0.61% hits;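 active = lowest replicate activation of at least 40%, so every replicate reaches that level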;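 also: 0% = median of neutral control wells and 100% = median of IBMX positive control wells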
dFosB activator = activators of delta FosB homodimer, primary screen, biochemical, fluorescence polarization, TAMRA-CDK5 oligo, single point | purified delta FosB; percent of positive-control signal above neutral wells | Protein FosB (Mus musculus), P13346 | 340,000 compounds, 0.99% hits | AID 493131, 2011 | activation, % at 25 µM;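 active = mean activation above about 17%, with every replicate also reaching it, limit read from the data, passing the limit was not always enough; inconclusive = only one of the two conditions met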
MLL AF4-AF9 inh = inhibitors of AF4 peptide binding to AF9, primary screen, biochemical, AlphaScreen, biotin-AF4 peptide, FLAG-AF9, single point; inhibition, % at 10 µM; AID 651704, 2012; 350,000 compounds, 0.47% hits; Protein AF-9 (Homo sapiens), P42568;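 active = every replicate reaching a set inhibition limit, whatever the replicate mean, cut at about 25% in these data; inconclusive = mean inhibition reaches that limit but some replicates miss it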;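 also: 0% = plate neutral control median and 100% = total signal loss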
Target sequence (P42568 whole entry, looked up): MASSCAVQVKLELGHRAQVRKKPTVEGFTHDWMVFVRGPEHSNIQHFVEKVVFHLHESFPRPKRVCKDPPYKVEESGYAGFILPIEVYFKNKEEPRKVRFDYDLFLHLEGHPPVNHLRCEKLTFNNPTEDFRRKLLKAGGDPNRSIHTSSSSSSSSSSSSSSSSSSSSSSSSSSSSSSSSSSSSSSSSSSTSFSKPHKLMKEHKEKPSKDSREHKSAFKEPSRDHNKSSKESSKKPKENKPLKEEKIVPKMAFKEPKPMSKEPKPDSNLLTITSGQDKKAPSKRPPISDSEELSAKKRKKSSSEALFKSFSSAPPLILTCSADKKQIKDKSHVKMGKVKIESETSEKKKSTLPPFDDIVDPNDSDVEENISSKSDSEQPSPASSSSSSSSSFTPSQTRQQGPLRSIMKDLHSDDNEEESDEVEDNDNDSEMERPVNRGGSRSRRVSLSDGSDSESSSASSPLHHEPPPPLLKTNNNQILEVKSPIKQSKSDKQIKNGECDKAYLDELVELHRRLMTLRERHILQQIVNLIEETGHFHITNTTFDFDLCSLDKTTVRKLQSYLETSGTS
RAD52 inh = RAD52 DNA annealing inhibitors, primary screen, biochemical, FRET, single point, set 2; recombinant RAD52 DNA annealing, FRET fluorescence; DNA repair protein RAD52 homolog (Homo sapiens), P43351; inhibition, % at 18.7 µM; 360,000 compounds, 0.46% hits;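 active = every replicate showing at least 50% inhibition; inconclusive = mean inhibition at least 50% but not in every replicate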
DENV2 CPE rescue = inhibitors of DENV2 cytopathic effect, primary screen, cell-based, plate reader, single concentration. AID 651640, 2012. CPE inhibition, % at 9.99 µM. DENV2-infected cells, cytopathic effect rescue. 350,000 compounds, 1.7% hits; in the data active = CPE inhibition above about 20%, passing the limit was not always enough; inconclusive = no clear call, values can overlap the other calls; tested in BHK-21 cells;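 also: 0% = median of neutral control wells and 100% = median of positive control wells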
* = called active by the depositor; ? = inconclusive; . = no result shown; ! = repeats disagree.

SMILES	RAD54 inh	GSIS activator	dFosB activator	MLL AF4-AF9 inh	RAD52 inh	DENV2 CPE rescue
COc1cc2nc(N(CCCN(C)C)C(=O)c3ccc(S(=O)(=O)N4CCc5ccccc5C4)cc3)sc2cc1OC	14	4	5	2	49	?
CC(C)C(=O)Nc1ccc(-c2nc3cccnc3o2)cc1	-3	13	-9	.	.	.
CCc1cc2c(COC(=O)c3cccc(NS(C)(=O)=O)c3)cc(=O)oc2cc1O	4	65*	8	-2	16	-5
COc1ccc(NC(=O)N(C)C[C@H]2OCCCC[C@@H](C)Oc3ccc(NS(=O)(=O)c4ccc(Cl)cc4)cc3C(=O)N([C@@H](C)CO)C[C@@H]2C)cc1	-2	-23	.	4	-59	6
C[C@H](CO)N1C[C@H](C)[C@@H](CN(C)C(=O)Nc2ccccc2)Oc2ccc(NS(=O)(=O)c3ccc(F)cc3)cc2C1=O	-1	3	-4	3	-15	2
COc1ccccc1CNC(=O)C[C@@H]1C[C@@H]2c3cc(NC(=O)c4ccc5c(c4)OCO5)ccc3O[C@@H]2[C@H](CO)O1	-17	16	.	5	-32	4
COc1ccc(NC(=O)Nc2ccc3c(c2)C(=O)N([C@@H](C)CO)C[C@H](C)[C@H](CN(C)S(=O)(=O)c2ccc(OC)cc2)O3)cc1	-7	1	.	6	-12	-5
COc1ccc(-c2ccc3c(c2)[C@@H]2C[C@H](N(C)C(=O)C(C)(C)C)[C@H]([C@H](C)O)C(=O)N2CC3)cc1	-11	-2	-23	1	-33	129*
COc1ccc(NC(=O)Nc2ccc3c(c2)CC(=O)N([C@H](C)CO)C[C@@H](C)[C@@H](CN(C)C(=O)Nc2ccc(C(F)(F)F)cc2)O3)cc1	7	-3	.	.	.	-1
C[C@H]1CN([C@@H](C)CO)C(=O)c2cc(C#CCN(C)C)cnc2O[C@H]1CN(C)C(=O)c1cccc(F)c1	10	14	.	-5	-8	34*
COCC(=O)N(C)C[C@@H]1Oc2cc(C#CCC3CCCC3)ccc2S(=O)(=O)N([C@@H](C)CO)C[C@H]1C	-2	-2	.	10	-6	-1
CCC(CC)NC(=O)CN1CCN(S(=O)(=O)c2cccs2)CC1	-2	47*	-7	-1	1	3
O=C(Cn1nnc(-c2ccc(CN3CCOCC3)cc2)n1)N(c1ccccc1)c1ccccc1	.	-6	-10	4	-3	1
CCC(=O)Nc1ccc2c(c1)OC[C@@H](C)N(C(=O)C1CCC1)C[C@H](C)[C@H](OC)CN(C)C2=O	7	2	.	-1	7	2
COc1cccc(N2CC(C(=O)Nc3ccc(F)cc3)CC2=O)c1 (stereo unspecified)	4	-17	-5	0	2	27*
CCOC(=O)Cn1c(=NC(=O)c2nc3ccccc3s2)sc2cc(S(N)(=O)=O)ccc21	-1	68*	?	.	.	.
CN1/C(=C/c2cc[n+](C)c3ccccc23)C=Cc2ccccc21	.	.	51*	.	.	.
CN(C)C(=O)c1ccc(-c2ccc([C@H]3[C@@H](C#N)N(C(=O)C4CCCC4)[C@H]3CO)cc2)cc1	-35	11	.	7	-26	22*
COc1ccc2c3c(n(C)c2c1)[C@H](CO)N(C)CC31CN(S(C)(=O)=O)C1	.	9	.	-2	.	23*
O=C(Nc1ccccc1F)N1C[C@H]2[C@@H](c3ccccc31)[C@@H](CO)N2C(=O)c1ccccn1	-1	3	.	-21	12	-8
COc1ccc(C#Cc2ccc3c(c2)[C@H]2[C@H](CCN2Cc2ccncc2)[C@@H](CO)N3)cc1	.	11	.	11	63*	3
COc1ccccc1C#Cc1ccc2c(c1)[C@@H]1[C@@H](CCN1C(=O)Cc1ccccc1)[C@H](CO)N2	.	-1	.	4	10	42*
CC1CCCCC1NC(=O)Cn1nc(-c2ccccc2)ccc1=O (stereo unspecified)	.	2	-5	27*	-4	2
CCC(=O)NC[C@H]1[C@@H](c2ccc(-c3cccc(F)c3)cc2)[C@@H](CO)N1C(=O)CC	1	-2	.	.	.	.
O=C(Nc1ccccc1)N1CCCCN2[C@@H](CO)[C@@H](c3ccc(Br)cc3)[C@@H]2C1	-3	-16	.	-3	-2	33*
SMILES	RAD54 inh	GSIS activator	dFosB activator	MLL AF4-AF9 inh	RAD52 inh	DENV2 CPE rescue
O=C(COC(=O)c1cc(NS(=O)(=O)c2cccs2)ccc1O)Nc1cc(Cl)ccc1Cl	.	16	51*	-1	-9	-3
C=CCC1NS(=O)(=O)OC(COC)C1C (stereo unspecified)	-3	7	8	0	-4	46*
COc1ccc(CC(=O)Nc2cccc(-c3nnc(-c4ccco4)o3)c2)cc1	-10	.	67*	.	.	.
COc1ccc(CN(C)C[C@H]2Oc3ccc(NC(=O)NC(C)C)cc3C(=O)N([C@H](C)CO)C[C@H]2C)cc1	5	-6	.	0	-2	-7
C[C@H]1CN([C@@H](C)CO)C(=O)Cc2cc(NC(=O)Nc3ccc(C(F)(F)F)cc3)ccc2O[C@H]1CN(C)S(=O)(=O)c1cccs1	1	-39	.	0	-2	-2
COc1ccc(NC(=O)N(C)C[C@@H]2Oc3cc(-c4ccncc4)ccc3S(=O)(=O)N([C@H](C)CO)C[C@@H]2C)cc1	-9	18	.	13	3	-4
Nc1ccc(N(c2ccccc2)c2ccc(N)cc2)cc1	-4	-9	23*	.	.	.
COCC(=O)Nc1ccc2c(c1)[C@H]1C[C@@H](CC(=O)NCc3ccccc3)O[C@@H](CO)[C@H]1O2	2	2	.	1	-18	9
CCCC#Cc1cnc2c(c1)C(=O)N([C@@H](C)CO)C[C@H](C)[C@H](CN(C)C(=O)Cc1cccnc1)O2	5	-2	.	-3	2	?
CCC1=C(OC(=O)N(CC)CC)N2C(=O)OC(=NCCOC)[C@]2(Cc2ccccc2)[C@H]2C1=CC[C@H]1C(=O)N(CC)C(=O)[C@H]12	-18	-16	-7	.	-18	21*
CC(/C=C/C=C/c1ccccc1)=N/NC(=O)CNc1ccccc1C	2	136*	-1	.	.	.
CCOC(=O)C1=C(C)N(c2ccc(C)cc2)C(=O)/C1=C\c1cccs1	-1	.	-5	.	.	.
CCN(CC)CCN(C(=O)c1ccc2c(c1)OCCO2)c1nc2cc3c(cc2s1)OCO3	10	28	3	6	0	2
O=C(C[C@H]1CC[C@H]2[C@@H](COC[C@@H](O)CN2Cc2cccc(C(F)(F)F)c2)O1)NCc1ccc(F)cc1	-5	-7	.	1	5	111*
